a7 integrin act = activates integrin-mediated alleviation for muscular dystrophy | alpha7betagal myoblasts, beta-gal FDG fluorescence, 48 h | Potency, µM (titrated, usually from 38.3 µM), actives largely listed as activators | hit rate 0.064% among 350,000 | AID 624291; note: nearly all actives have a fitted effect of over 60% in size
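alpha7betagal+/- myoblasts (passage 13, 250/well) treated 48 h at 37C with compounds at 1:260 dilution of DMSO stock. Lysed, then beta-galactosidase activity read as FDG fluorescence (ex 480/em 540) after 30 min, with pre-read for autofluorescence.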
RXFP1 agonist = RXFP1 (human) receptor agonism; Potency, µM (highest dose often 57.5 µM), hits mostly activators; hit rate 0.3% among 370,000; Q9HBX9; HEK293T-RXFP1 cAMP TR-FRET, 30 min; response scale: percent of porcine relaxin response, buffer zero; note: nearly all actives have a fitted effect of over 60% in size
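HEK293T cells stably expressing RXFP1 were pretreated with the PDE4 inhibitor Ro 20174, exposed to compounds for 30 min at 37C, lysed, and cAMP was read by TR-FRET. Data normalized to buffer (basal) and 29 nM porcine relaxin (100%).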
RXFP1 antagonist = RXFP1 (human) relaxin receptor antagonism; hit rate 0.59% among 350,000; HEK293-RXFP1, relaxin-stimulated cAMP HTRF, 30 min; hits give low values; Q9HBX9; AID 1259400; activity change, negative = inhibition, % at 57.5 µM;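 active = activity change of -60% or lower, but not beyond a set lower limit; inconclusive = change between -60% and -40%, or beyond the set limit; inactive = change above -40%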
gsp antagonist = antagonists of gsp mutant (McCune-Albright syndrome) | Potency, µM (highest dose often 76.9 µM), actives largely listed as inhibitors | hit rate 0.4% among 340,000 | gsp-mutant cells, cAMP HTRF, 30 min; calls by dose curve; cell line not stated here;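 note: intracellular cAMP measured with PDE inhibitor Ro 20-1724 present during compound exposure; nearly all actives have a fitted effect of over 65% in size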
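Measurement of cellular cAMP by homogeneous time-resolved fluorescence following a 30 min compound exposure at 37C. The PDE inhibitor […] was present throughout; the assay buffer was DPBS with 0.05% BSA and 0.005% Tween 20.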
gsp agonist = gsp mutant agonism. gsp mutant cells, cAMP HTRF, 30 min. Potency, µM (doses to about 76.9 µM), hits mostly activators. hit rate 0.13% among 340,000; active = well fitted activation curve with a large enough effect; inconclusive = small, poorly fitted or top-dose-only effect, or another doubt; inactive = no such curve, though single readings can be large or run the other way; cell line not stated here;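 note: phosphodiesterase inhibitor Ro 20-1724 added with compounds to block cAMP breakdown; nearly all actives have a fitted effect of over 60% in size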
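Cells in DMEM/10% FBS with G418 were pretreated with compounds in DMSO plus […] (300 uM stock) for 30 min at 37C. cAMP was measured by HTRF (cAMP-d2 plus anti-cAMP antibody-K) after 30 min at room temperature.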
S-ASM inh = inhibitors of human secretory acid sphingomyelinase. P17405. placental ASM, HMU-PC fluorogenic substrate, 60 min. Potency, µM (titrated, usually from 57.5 µM), most hits filed as inhibitors. hit rate 0.006% among 340,000
Target sequence (P17405 47-631 limits assumed): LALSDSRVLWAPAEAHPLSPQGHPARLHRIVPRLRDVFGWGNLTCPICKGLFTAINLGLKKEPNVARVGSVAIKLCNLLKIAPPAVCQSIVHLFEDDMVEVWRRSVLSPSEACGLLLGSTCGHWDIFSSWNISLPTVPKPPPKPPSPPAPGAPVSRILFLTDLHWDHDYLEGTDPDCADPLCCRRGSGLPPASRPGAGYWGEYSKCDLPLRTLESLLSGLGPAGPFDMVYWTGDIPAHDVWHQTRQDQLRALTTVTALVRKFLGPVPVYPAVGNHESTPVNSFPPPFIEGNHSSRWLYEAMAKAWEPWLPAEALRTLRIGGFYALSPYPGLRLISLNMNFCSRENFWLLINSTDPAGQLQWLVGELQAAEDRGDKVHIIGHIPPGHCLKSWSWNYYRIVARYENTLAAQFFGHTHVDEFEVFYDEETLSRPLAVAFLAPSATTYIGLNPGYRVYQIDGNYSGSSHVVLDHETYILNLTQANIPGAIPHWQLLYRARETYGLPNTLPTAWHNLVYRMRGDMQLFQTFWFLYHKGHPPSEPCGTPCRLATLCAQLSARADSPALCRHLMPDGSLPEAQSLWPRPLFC
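qHTS format. ASM enzyme prepared from human placenta hydrolyses the fluorogenic substrate HMU-PC0 (9 uM final) over 60 min at 37 °C after a 10 min compound preincubation.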
A number is an active result; – = inactive; ? = inconclusive; · = not tested or not shown; ! = a repeat was not active; [ ] = another dose, or the depositor's remark. Compounds with a hit are over-represented: about 1.1% of the library has one in this group of screens. Unless noted, calls come from the whole dose curve; as a rule, active = well fitted curve in the direction sought with a large enough effect; inconclusive = small, poorly fitted or top-dose-only effect, or another doubt; inactive = no such curve, though single readings can be large; an effect the other way counts as inactive or inconclusive.

SMILES	a7 integrin act	RXFP1 agonist	RXFP1 antagonist	gsp antagonist	gsp agonist	S-ASM inh
O=C(CN1CCN(C(c2ccccc2)c2ccccc2)CC1)NCc1ccccc1	–	–	-74	–	?	–
CCCOC(=O)c1ccc(-c2c(C)noc2-c2ccc(OC)cc2O)o1	?	–	–	32µM	–	?
Cc1ccc(-c2cc(-c3coc4ccc(Cl)cc4c3=O)c3c(n2)-c2ccccc2OC3)cc1	·	–	·	·	·	·
COC(=O)c1ccc(/C=C/C(=O)OCC(=O)Nc2sccc2C(N)=O)cc1	–	·	?	28µM	–	–
Cc1ccc(O)c(-c2n[nH]c3c2C(c2ccc(F)cc2)N(Cc2ccco2)C3=O)c1 (centres undefined)	·	–	-63.9	·	·	·
COc1ccc(-n2c(SCC(=O)N/N=C(\C)c3cccnc3)nc3ccccc3c2=O)cc1	–	–	–	–	–[15.4 µM]	–
CCN(CC(=O)Nc1cccc(F)c1)Cc1nc2ccccc2c(=O)[nH]1	–	–	–	31.6µM	?	–
O=S(=O)(c1ccc(Br)cc1F)N1CCC(O)CC1	–	·	·	–	·	–
CC[N+](CC)(CC)CC(=O)Nc1ccc(SC(F)F)cc1	–	–	–	–	–[15.4 µM]	–
COc1ccc(-c2nnc(NC(=O)c3ccc(S(=O)(=O)N4CCCc5ccccc54)cc3)o2)cc1	–	–	-65	?	–	–
COc1ccc(Nc2nc(NCCO)nc(N3CCCC3)n2)cc1	·	·	·	·	·	–
CN(C)c1ccc(/C=C/c2ccc3c4ccccc4ccc3[n+]2-c2ccccc2)cc1	–	–	?	40µM	–[15.4 µM]	–
COc1ccc(OC)c(NC(=O)CCN2C(=O)c3ccccc3C2=O)c1	–	–	–	–	–	–
COc1ccc(Cl)cc1C(=O)Nc1ccc(NC(=O)C(C)C)cc1	–	–	–	–	?	–
CCc1nc(SCc2ccc([N+](=O)[O-])cc2)n[nH]1	–	–	–	–	–	–
O=C(CCCCCNc1nc(=S)[nH]c2ccccc12)NCCc1ccc(Cl)cc1	–	–	-65	–	–[15.4 µM]	–
Cc1ccc(-n2nc(C(C)(C)C)cc2NC(=O)Nc2ccc(OCCN3CCOCC3)c3ccccc23)cc1	·	·	–	·	·	·
CCN1CCN(CCCNC(=O)Cn2c(-c3cccs3)cc3cc(Cl)ccc32)CC1	·	–	-69.0	·	·	·
CS(=O)(=O)N(Cc1ccc(C(=O)NC2CCCC2)cc1)c1ccccc1	10µM	–	–	–	–	–
CCn1c(=O)c2sccc2n2c(CCCC(=O)NCc3cccnc3)nnc12	–	18µM	–	–	?	–
O=C(/C=C/c1ccccc1[N+](=O)[O-])c1ccccc1Br	–	–	-72	·	–[15.4 µM]	–
CC(CCc1ccccc1)NC(=O)c1ccccc1F (centres undefined)	?	–	–	–	–	–
Cc1ccc(C)c(CNC(=O)c2ccc3c(c2)nc2n3CCC(C)C2)c1 (centres undefined)	·	–	–	·	·	·
COC(=O)c1ccc(Cn2cc(/C=C\[N+](=O)[O-])c3ccccc32)o1	–	–	-95	–	–	–
CC1=C(C(N)=O)C(c2cccc(C)c2)n2nc(-c3ccc(Cl)cc3)nc2N1 (centres undefined)	·	–	-62	·	·	·
SMILES	a7 integrin act	RXFP1 agonist	RXFP1 antagonist	gsp antagonist	gsp agonist	S-ASM inh
Cc1ccc(C)c(N2CCN(C(=O)CCCn3c(=S)[nH]c4cc5c(cc4c3=O)OCO5)CC2)c1	?	–	-102	–	–	–
Cc1ccc(C(C)C)c(OCC(O)CN2CCc3ccccc3C2)c1 (centres undefined)	–	–	-80.5	–	–	–
COc1cccc(CNC(=O)c2oc3c(c2C)-c2nn(Cc4cccc(Cl)c4)cc2CC3)c1	·	–	-118	·	·	·
C/C(=C\C(=O)c1ccccc1)Nc1ccc(Br)c(Cl)c1	11.2µM	–	–	–	?	–
Cc1ccc(C)c(N2CCN(C(=O)CCNC(=O)Cn3ccc4ccccc4c3=O)CC2)c1	–	–	–	–	?	–
CN1CCCCCC1=Nc1ccc([N+](=O)[O-])cc1	–	·	–	–	–[15.4 µM]	–
CCCCOC(=O)CNc1n[nH]c(=S)[nH]c1=O	–	?	-63	–	?	–
CC(C)CC(=O)n1sc(NC(=O)c2ccccc2)nc1=O	–	–	–	28µM	–	–
CC(=O)c1ccc(N(C)C)cc1	–	–	–	–	–	–
N#CC1=C(N)SC(N)=C(C#N)C1c1ccc(C(F)(F)F)cc1	·	–	·	·	·	·
CN1CCN(C(=O)CCC(=O)O)CC1	–	–	–	–	?	–
Fc1ccc2c(c1)Sc1ccc(Cl)cc1CC2N1CCN(CCC2OCCO2)CC1 (centres undefined)	–	·	-62	–	?	–
COc1ccc(C)cc1NC(=O)c1ccccc1NS(=O)(=O)c1ccc(Cl)s1	–	–	–	35.5µM	–	–
Cc1ccc(-c2cc(C(=O)N(C)Cc3cnn(C)c3C)c3cc(Br)ccc3n2)cc1	–	–	–	?	?	–
CCN1C(=O)[C@H]2[C@@H](c3ccc(-c4ccccc4)cc3)N3CCC[C@@]3(C(=O)OC)[C@H]2C1=O	–	–	·	–	–	–
COc1ccc(N2C(=O)CS(=O)(=O)C23C(=O)N(Cc2ccc(F)cc2)c2ccc(C)cc23)cc1 (centres undefined)	·	–	·	·	·	·
Cc1ccc(NC(=O)COc2ccc(N(C)C(=O)C(C)(C)C)cc2)cc1S(=O)(=O)N1CCCCC1	–	·	–	35µM	–	–
COc1ccc2c(c1)[nH]c1c(N3CCSCC3)ncnc12	–	–	?	28.2µM	–[15.4 µM]	–
Cc1cc(C(=O)CCC(=O)Nc2cccc(F)c2)c(C)s1	–	·	–	·	–	·
O=C1CCCN1c1ccc(S(=O)(=O)NCCOc2ccccc2)cc1	–	–	–	?	–	–
Oc1cc2ccccc2cc1-c1n[nH]c(=S)o1	–	–	–	28µM	–	–
Cc1nc2nc(SCC(=O)NCCc3ccccc3)nn2c(C)c1Cc1c(F)cccc1Cl	·	–	·	·	·	·

From PubChem
